A number with no mark means an inactive call. Active and inactive are the calls of the source. The rule behind the calls is not given here.

Sequence of Estrogen receptor (Homo sapiens) (P03372 whole entry, looked up): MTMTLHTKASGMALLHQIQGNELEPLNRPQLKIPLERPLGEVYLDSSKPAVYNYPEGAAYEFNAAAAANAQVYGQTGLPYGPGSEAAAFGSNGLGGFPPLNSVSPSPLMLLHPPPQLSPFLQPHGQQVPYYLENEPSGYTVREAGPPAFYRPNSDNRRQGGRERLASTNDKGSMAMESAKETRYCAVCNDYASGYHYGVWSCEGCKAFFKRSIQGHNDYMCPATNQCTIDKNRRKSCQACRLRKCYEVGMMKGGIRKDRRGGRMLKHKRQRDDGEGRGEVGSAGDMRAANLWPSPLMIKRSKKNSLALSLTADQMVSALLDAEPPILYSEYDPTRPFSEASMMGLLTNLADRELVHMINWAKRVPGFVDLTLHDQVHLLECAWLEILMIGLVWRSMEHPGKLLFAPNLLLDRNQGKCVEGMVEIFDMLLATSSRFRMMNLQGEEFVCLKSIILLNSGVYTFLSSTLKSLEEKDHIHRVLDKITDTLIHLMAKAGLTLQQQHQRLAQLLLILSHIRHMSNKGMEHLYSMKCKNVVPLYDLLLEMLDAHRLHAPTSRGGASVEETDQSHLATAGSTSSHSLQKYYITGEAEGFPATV

The test addresses Estrogen receptor (Homo sapiens) (UniProt P03372). The test can be described thus: displacement of fluorescent estrogen from ERalpha – cell-based, Cos7 ERalpha-GFP, flow cytometry, primary screen (AID 1211).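 Note: 0% = DMSO vehicle wells and 100% = no E2-Alexa633 signal left.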 The settings on record: fluorescent ligand competition, at 10 µM, hits give high values.
`CCOc1ccc(N=C2NC(=O)S/C2=C\c2ccc(OC)cc2)cc1`: the inhibition of ligand binding was 39%.

As for `CCOc1ccccc1N1CSC2=C(C#N)C(c3c(OC)ccc4ccccc34)CC(=O)N2C1` (configuration not stated), the inhibition of ligand binding is 19%.

In the case of `O=C(CNc1ccccc1)N/N=C/c1cn(-c2ccccc2)nc1-c1ccccc1`, the inhibition of ligand binding is 28%.

For `CC(=O)Nc1nonc1-c1nc2ccccc2n1N(C(C)=O)C(C)=O`, the inhibition of ligand binding was 44%.

Consider `O=C(Cc1cccs1)Nc1ccccn1`, for which the inhibition of ligand binding is 0%.

Consider `COc1cccc(NC(=O)CSc2nc3ccccc3c3nc4ccccc4n23)c1`, for which the inhibition of ligand binding was 51%.

In the case of `Cc1ccc(C(=O)NCC(=O)OCC(=O)c2c(N)n(C)c(=O)n(C)c2=O)s1`, the inhibition of ligand binding is 14%.

Consider `COc1cc(NC(=O)COc2ccc(-n3cnnn3)cc2)c(OC)cc1Cl`, for which the inhibition of ligand binding is 58%.

As for `O=C(Nc1ccc(O)cc1)C1CC=CCC1` (configuration not stated), the inhibition of ligand binding is 6%.

As to `COc1ccc(Cc2nnc(NC(=O)Cc3cccs3)s2)cc1`, the inhibition of ligand binding is 47%.

Regarding `Cn1nc([N+](=O)[O-])c2c(-c3nc4ccccc4s3)c(N)n(C3CCCCC3)c2c1=O`, the inhibition of ligand binding was 30%.

In the case of `ON=C1/C(=N\O)CC2(C/C1=N/O)OCCO2`, the inhibition of ligand binding was 33%.

Regarding `O=C1CC(=O)N2N=C(c3ccc([N+](=O)[O-])cc3)SC2=N1`, the inhibition of ligand binding is 38%.

For `CCO/C([O-])=N/c1c[n+](N2CCOCC2)no1`, the inhibition of ligand binding was 0%.

Turning to `COc1cc(C(=O)Nc2nnc(-c3sccc3C)s2)cc(OC)c1OC`, the inhibition of ligand binding was 2% (active).

Turning to `Cc1cc(-c2nnc3sc(-c4ccc(Cl)cc4Cl)nn23)n[nH]1`, the inhibition of ligand binding was 27%.

For the molecule `COc1cc2cc(C(c3nnnn3C3CCCC3)N3CCc4ccccc43)c(=O)[nH]c2cc1OC` (configuration not stated), the inhibition of ligand binding is 36%.
